PubChem BioAssay (EPA / NIEHS)
Records with an inconclusive call do not appear. Activity calls are given as the source filed them. The calls were made as follows: active = hit-call score of the fitted dose curve at least 0.9, where 1 is the maximum; inconclusive = response in the unintended direction; inactive = score below 0.9.

Biological target: chimpanzee Androgen Receptor (AR), AR (gene 747460) (UniProt O97775)
Assay: NVS_NR_cAR: NovaScreen (NVS) Nuclear Receptor Binding Assay for chimpanzee Androgen Receptor (AR) (AID 2283346);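 also: a loss of bound radioligand signal versus DMSO counts as binding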
Description: NVS_NR_cAR is a biochemical, single-readout assay that uses extracted gene-proteins from Sf9/Sf21 in a cell-free assay. Measurements were taken 72 hours after chemical dosing in a 96-well plate.NVS_NR_cAR is one of one assay component(s) measured or calculated from the NVS_NR_cAR assay. It is designed to make measurements of radioligand binding, a form of binding reporter, as detected with scintillation counting signals by Lysate-based radiodetection technology.Data from the assay component NVS_NR_cAR was analyzed into 1 assay endpoint. This assay endpoint, NVS_NR_cAR, was analyzed in the positive analysis fitting direction relative to DMSO as the negative control and baseline of activity. Using a type of binding reporter, loss-of-signal activity can be used to understand changes in the binding as they relate to the gene AR. Furthermore, this assay endpoint can be referred to as a primary readout, because the performed assay has only produced 1 assay endpoint. To generalize the intended target to other relatable targets, this assay endpoint is annotated to the nuclear receptor intended target family, where the subfamily is steroidal.
Binding assays used specific radioligands (tritiated, iodinated) with non-radioactive competitive displacement ligands in agonist or antagonist protocols (as indicated) and various reference compounds and inhibitors to titrate specific binding to receptors and transporters. Most enzyme assays (CYPs, kinases, phosphatases, proteases, HDACs) used recombinant protein and specific substrates (fluorescence mostly, some colorimetric and radioactive) and inhibitors, followed by a biochemical separation of substrate and product. All assays for the biochemical HTS were initially run in duplicate at a single concentration (10 uM for CYP450 assays and 25 uM for all others). […] Each assay was run with positive and negative controls, and concurrent controls on every plate. The follow-up (secondary) screen tested active chemical-pairs in concentration series, as well as a few additional assays not tested in the primary screen, some selected negative inactives, and several cases re-run in the concentration series for confirmatory purposes.

Sequence of chimpanzee Androgen Receptor (AR), AR (gene 747460) (O97775 whole entry, looked up): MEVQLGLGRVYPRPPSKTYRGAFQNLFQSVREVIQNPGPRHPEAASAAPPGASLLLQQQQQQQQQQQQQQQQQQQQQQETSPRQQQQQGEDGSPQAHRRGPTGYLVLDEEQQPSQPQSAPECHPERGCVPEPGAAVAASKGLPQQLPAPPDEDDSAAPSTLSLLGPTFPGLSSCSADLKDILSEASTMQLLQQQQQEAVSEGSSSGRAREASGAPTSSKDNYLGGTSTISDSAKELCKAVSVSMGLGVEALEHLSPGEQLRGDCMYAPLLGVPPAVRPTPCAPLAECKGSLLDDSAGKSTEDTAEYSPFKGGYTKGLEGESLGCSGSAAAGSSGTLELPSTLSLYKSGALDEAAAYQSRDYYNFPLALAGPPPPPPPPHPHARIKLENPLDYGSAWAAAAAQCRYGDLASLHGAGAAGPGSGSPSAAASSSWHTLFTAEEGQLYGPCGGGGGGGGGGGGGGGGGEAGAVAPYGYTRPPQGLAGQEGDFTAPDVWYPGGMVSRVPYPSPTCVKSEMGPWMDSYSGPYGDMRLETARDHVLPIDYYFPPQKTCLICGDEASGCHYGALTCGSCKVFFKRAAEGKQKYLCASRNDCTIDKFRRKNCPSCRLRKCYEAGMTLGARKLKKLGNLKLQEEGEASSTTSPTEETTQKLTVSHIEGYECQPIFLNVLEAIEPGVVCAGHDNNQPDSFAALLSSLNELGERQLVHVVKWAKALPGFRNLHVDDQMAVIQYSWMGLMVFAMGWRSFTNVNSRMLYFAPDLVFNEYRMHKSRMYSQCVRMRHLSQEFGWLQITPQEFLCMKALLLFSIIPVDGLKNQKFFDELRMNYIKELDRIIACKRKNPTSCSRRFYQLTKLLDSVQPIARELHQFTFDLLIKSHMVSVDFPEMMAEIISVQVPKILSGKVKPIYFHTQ

Compound	outcome	AC50
OCCOCCOCCOCCO	inactive	–
O=Nc1ccc(Nc2ccccc2)cc1	inactive	–
Cc1ccc(C(C)C)cc1O	–	10600 nM (active)
CC(C)C[C@H]1C(=O)N2CCC[C@H]2[C@]2(O)O[C@](NC(=O)[C@@H]3C=C4c5cccc6[nH]c(Br)c(c56)C[C@H]4N(C)C3)(C(C)C)C(=O)N12	–	1050 nM (active)
C#C[C@]1(O)CC[C@H]2[C@@H]3CCC4=Cc5oncc5C[C@]4(C)[C@H]3CC[C@@]21C	inactive	–
O=C1OC2(c3cc(Br)c(O)c(Br)c3Oc3c2cc(Br)c(O)c3Br)c2c(Cl)c(Cl)c(Cl)c(Cl)c21	inactive	–
C=CC(C)(O)CCC=C(C)CCC=C(C)C (centres undefined)	inactive	–
O=c1[nH]nnc2ccccc12	inactive	–
O=C(Oc1ccccc1)c1ccc(O)cc1	inactive	–
CCCCCCCCCCCCCCCC(=O)OC[C@H](O)[C@H]1OC(=O)C(O)=C1O	inactive	–
CC(C)=CCCC(C)=CCCC(C)=CCO	inactive	–
CCN(CC)c1ccc(C(=C2C=CC(=[N+](CC)CC)C=C2)c2ccc(S(=O)(=O)O)cc2S(=O)(=O)[O-])cc1	inactive	–
O=C1C(c2[nH]c3ccc(S(=O)(=O)O)cc3c2O)=Nc2ccc(S(=O)(=O)O)cc21	inactive	–
CC(=O)O[C@]1(C(C)=O)CC[C@H]2[C@@H]3C[C@H](C)C4=CC(=O)CC[C@]4(C)[C@H]3CC[C@@]21C	–	422 nM (active)
